Experimental data from PubChem BioAssay (NCI).
The panel holds about 79,000 compounds, 15% with a hit somewhere; the sample as a whole holds those more often. Unmarked numbers belong to inactive results. Activity calls are given as the source filed them. Cut-off read from the data, not from the text of the source: active = growth inhibition above about 70%; inactive = the rest.

How the values were obtained:
[1] = NCI Yeast Anticancer Drug Screen. Data for the rad50 strain (AID 155);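 note: 0% = growth of vehicle-only cultures of the same strain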; conditions: S. cerevisiae rad50 strain growth inhibition; at 50.0 µM; active compounds read high
In short: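 Readout: growth inhibition relative to vehicle-treated cultures. Compound exposure was carried out in a genetically defined yeast strain deficient in DNA damage repair.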

[2] = NCI Yeast Anticancer Drug Screen. Data for the mec2-1 strain (AID 157); conditions: S. cerevisiae mec2-1 strain, at 50.0 µM, active compounds read high
In short: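 Readout is yeast growth inhibition, normalised to vehicle-treated controls, in the mec2-1 strain exposed to compound.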

[3] = NCI Yeast Anticancer Drug Screen. Data for the sgs1 mgt1 strain (AID 161);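 note: 0% = growth of cultures given vehicle only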; conditions: S. cerevisiae sgs1 mgt1 strain, at 50.0 µM, active compounds read high
In short: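 Yeast cells carrying a defined DNA-repair defect were exposed to test compounds. Growth inhibition was measured relative to vehicle-treated controls.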

[4] = NCI Yeast Anticancer Drug Screen. Data for the cln2 rad14 strain (AID 165);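 note: 0% = growth equal to vehicle treated cultures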; conditions: S. cerevisiae cln2 rad14 strain, at 50.0 µM, active compounds read high
In short: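 Relative to vehicle controls, growth inhibition of compound-treated cln2 rad14 yeast was recorded.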

[5] = NCI Yeast Anticancer Drug Screen. Data for the bub3 strain (AID 167); conditions: S. cerevisiae bub3 mutant strain, at 50.0 µM, active compounds read high
In short: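 Readout: yeast growth inhibition, expressed relative to vehicle-only wells. The test organism is a mutant strain from a panel with lesions in DNA repair or checkpoint genes.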

[6] = NCI Yeast Anticancer Drug Screen. Data for the mlh1 rad18 strain (AID 175); conditions: S. cerevisiae mlh1 rad18 strain growth inhibition; at 50.0 µM; active compounds read high
In short: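 Test agents were incubated with a yeast strain of defined genotype (DNA damage repair defect). Inhibition of growth was derived by comparison with vehicle-exposed cultures.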

Compound	growth inhibition [1]	growth inhibition [2]	growth inhibition [3]	growth inhibition [4]	growth inhibition [5]	growth inhibition [6]
CCCCCCCC(C)(O)C#CC(C)(O)CCCCCCC (stereo unspecified)	4.35%	-4.15%	4.85%	-20.6%	5.05%	13.3%
Clc1ccccc1SSc1ccccc1Cl	21.4%	23.9%	22.2%	-9.2%	28.1%	29.9%
NC(=O)c1ncn(C2OC(CO)C(O)C2O)c1C(N)=O (stereo unspecified)	-7.6%	-24.8%	-12.5%	-4.9%	-0.3%	-24.6%
CC1CCCCN1CCCO (stereo unspecified)	14.6%	-32.4%	-22.1%	3.05%	-14.6%	17.4%
CC(=O)OC/C(=C/C#N)C1CCC2C3CCC4CC(OC(C)=O)CCC4(C)C3CCC12C (stereo unspecified)	47%	30.7%	45.5%	40%	21.5%	57.5%
CC12C(=O)NC(c3ccccc3)(c3ccccc31)C1C(=O)N(C(N)=O)C(=O)C12 (stereo unspecified)	13.9%	7.35%	25.6%	-3.05%	-15.2%	4.4%
C=C(C)C(=O)O[C@H]1C/C(CO)=C/CCC(=C)C(OC(C)=O)[C@H]2OC(=O)C(=C)[C@H]12 (stereo partly specified)	10.4%	36.8%	-0.9%	6.85%	-21.9%	-20.2%
N#Cc1cnn(-c2ccc(Br)cc2)c1N	11.4%	0.6%	3.1%	-33.8%	-7%	6.3%
CCCCCCCCC(=O)c1c(OC)oc(/C=N/NC(N)=S)cc1=O	83.5% (active)	77.1% (active)	79% (active)	9.55%	86.2% (active)	71.8% (active)
COc1ccc(CCNC(=S)NC(=O)c2ccc(Cl)c(Cl)c2)cc1OC	47.6%	47%	68.3%	49.5%	44.4%	56%
Nc1nc(N)c2nnsc2n1	13.7%	-5.05%	13.3%	16.6%	14.4%	2.9%
C/C(CCn1[nH]c(=O)ccc1=O)=N\OCCCc1ccccc1	2.7%	-27.6%	11.7%	16.3%	-3%	11.5%
Cc1ccc(S(=O)(=O)NN=C2CCCCCCCCCCC2)cc1	-8.35%	-21.4%	-7.75%	7.45%	9.05%	-1.8%
CCSCC1OC(n2cnc3c(=S)nc(N)[nH]c32)C(O)C1O (stereo unspecified)	15.2%	10.1%	-0.75%	16.4%	11.8%	21.1%
O=c1[nH]c(-c2cccc(F)c2)nc2ccccc12	16.9%	-10.9%	3.1%	19.2%	-7.4%	10.2%
O=C(NCCO)c1cc2ccccc2cc1O	-1.9%	-25.3%	-10.4%	-3.5%	-17.9%	7.55%
COc1ccc2[nH]c3c(c(=O)c2c1)CCCC3	-1.15%	-12.9%	2.85%	-6.2%	5.8%	-12.7%
NC(CCCCN=Cc1nc(-c2ccccc2)oc1O)C(=O)O (stereo unspecified)	-33.6%	-52.3%	-50.6%	21.4%	-27.7%	-47.5%
Nc1ccn([C@H]2CO[C@@H](CO)O2)c(=O)n1	-53%	-46.4%	-18.7%	0.75%	-14.7%	-22.2%
CCCCCCCC[n+]1cccc(C#N)c1	12.7%	23.6%	21.4%	16.7%	36%	19.1%
COC(=O)Cc1nc2ccccc2o1	36.1%	9%	20.9%	37.9%	59.2%	31.5%
